# Results taken from PubChem BioAssay (NCATS).
# Records with an inconclusive call do not appear. A number with no mark means an inactive call. Calls of active or inactive are those of the source. Calls come from the whole dose curve; as a rule, active = well fitted inhibition curve with a large enough effect; inconclusive = small, poorly fitted or top-dose-only effect; inactive = flat fitted curve, though single readings scatter.
# Molecular target: Phospholipid hydroperoxide glutathione peroxidase GPX4 (Homo sapiens) (UniProt P36969)
# Test: Primary qHTS Assay for Inhibitors of Recombinant Selenoprotein Glutathione Peroxidase 4 (GPX4) (AID 1845192); note: nearly all actives have a fitted effect of over 65% in size
# Conditions: recombinant GPX4, GR-coupled NADPH fluorescence, 15 min; series mostly up to 50 µM; activity change, negative = inhibition: at the top concentration
# In short: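 Steps: GPX4 plus compound, 30 min RT; add GR/GSH/NADPH master mix; start with cumene hydroperoxide; read 340/450 nm fluorescence at 0 and 15 min. Finals were 200 nM GPX4, 1 mM GSH, 0.5 mM CHP, 0.5 mM NADPH, 100 nM GR.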
# % is set by controls: 0 for no effect and ±100 for the full control effect.
# Chain of Phospholipid hydroperoxide glutathione peroxidase GPX4 (Homo sapiens) (P36969 whole entry, looked up): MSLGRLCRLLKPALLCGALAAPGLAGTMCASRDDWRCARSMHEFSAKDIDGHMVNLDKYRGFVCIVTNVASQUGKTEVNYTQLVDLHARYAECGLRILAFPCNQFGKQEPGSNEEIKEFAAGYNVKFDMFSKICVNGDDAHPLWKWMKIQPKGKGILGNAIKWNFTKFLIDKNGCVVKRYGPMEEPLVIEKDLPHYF
Compound,outcome,"activity change, negative = inhibition",Potency
NC[C@@H]1O[C@H](C23CC4CC(CC(C4)C2)C3)Cc2c1ccc(O)c2O,inactive,–,–
Clc1ccc(N2CCN(Cc3cc4ccccn4n3)CC2)cc1,–,-9.69%,–
CCNC(=O)[C@H]1O[C@@H](n2cnc3c(N)nc(NCCc4ccc(CCC(=O)O)cc4)nc32)[C@H](O)C1O (some centres not stated),inactive,–,–
Cc1cc(NC(=O)Nc2ccc3c(ccn3C)c2)sn1,–,-15.6%,–
COC1=C(OC)C(=O)c2ccccc2C1=O,inactive,–,–
O=C1/C(=C/c2ccsc2)CC/C1=C\c1cccs1,–,-7.25%,–
COc1ccc(/C=C/c2nc(NCCCN(C)C)c3ccccc3n2)cc1,inactive,–,–
C[N+]1(C)CCC(OC(=O)C(c2ccccc2)c2ccccc2)CC1,–,0.403%,–
NC(=O)C1=CN(C2OC(COP(=O)(O)OP(=O)(O)OC[C@H]3O[C@@H](n4cnc5c(N)ncnc54)[C@H](OP(=O)(O)O)[C@@H]3O)C(O)C2O)C=CC1 (some centres not stated),inactive,–,–
CC(C)NC[C@H](O)COc1cccc2[nH]ccc12,–,-5.82%,–
O=C(O)c1cc(O)c(O)c(O)c1,–,-7.48%,–
CCCCCCCCCCCCCCCCCC(=O)O,–,-2.5%,–
COc1cc(SC)ccc1C(=O)N1CCC(Cc2ccccc2)CC1,–,–,inactive
COc1cc(C(O)CO)ccc1OS(=O)(=O)O (configuration not stated),inactive,–,–
N=c1ccn2c(n1)O[C@H]1[C@H](O)[C@@H](CO)O[C@H]12,–,–,inactive
CCN1/C(=C/C(C)=O)Sc2ccc(OC)cc21,–,-25.8%,–
COc1cc(OC)c(/C=C2/C(=O)Nc3ccccc32)c(OC)c1,inactive,–,–
S=C(S)OC1CC2CC1C1CCCC21 (configuration not stated),–,-15.6%,–
NC[C@H]1O[C@@H](n2cnc3c(N)ncnc32)[C@H](O)[C@@H]1O,–,2.12%,–

Compound,outcome,"activity change, negative = inhibition",Potency
O=C(CCSCc1ccco1)NNC(=O)N1Cc2ccccc2Oc2ccc(Cl)cc21,inactive,–,–
Nc1nc(Nc2ccccc2)nc2c1ncn2[C@@H]1O[C@H](CO)[C@@H](O)[C@H]1O,–,-15.8%,–
N[C@H](CCCP(=O)(O)O)C(=O)O,–,-6.32%,–
Oc1cc2c(cc1O)CN(C(=S)NCCc1ccc(Cl)cc1)CCC2,–,-5.26%,–
COc1ccc(Br)cc1S(=O)(=O)NC(=O)/C=C/c1ccccc1Cc1ccc2ccccc2c1,–,0.234%,–
Nc1ccn([C@@H]2O[C@H](CO)[C@@H](O)[C@@H]2O)c(=O)n1,–,4.36%,–
Oc1cc(O)cc(/C=C/c2ccc(O)c(O)c2)c1,–,-1.48%,–
O=C(O)CC1CCCc2ccccc2C1O (configuration not stated),–,-0.377%,–
O=C1NCc2c1c1c3ccccc3[nH]c1c1[nH]c3ccccc3c21,–,-2.92%,–
O=C(c1ccc(Cl)cc1)N1CCN(c2ccc([N+](=O)[O-])c3ncccc23)CC1,inactive,–,–
O=C1NC(=O)c2c1c(-c1ccccc1)cc1[nH]c3ccc(O)cc3c21,–,-25.9%,–
O=C(O)CNC(=O)C(CS)Cc1ccccc1 (configuration not stated),–,-6.55%,–
CC(C)Cc1ccc([C@H](C)C(=O)O)cc1,–,-17.3%,–
Nc1nc(OCC2CCCCC2)c2[nH]cnc2n1,inactive,–,–
CC12C(=O)OC(=O)C1(C)C1CCC2O1 (configuration not stated),–,-1.26%,–
Cn1c(=O)c(-c2c(Cl)cccc2Cl)cc2cnc(Nc3ccc(N4CCOCC4)cc3)nc21,–,-19.8%,–
Nc1nc(Cl)nc2c1ncn2[C@@H]1O[C@H](CO)[C@@H](O)[C@H]1O,inactive,–,–
CN(C)c1nc(N)c(C(=O)N=C(N)N)nc1Cl,–,-19.5%,–
